The assay in a line: chemical genetic growth profiling, strain panel (AID 1159580).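 Also: tested at 20 µM; growth read once vehicle control cultures reached saturation at 30 °C; 1 = growth at the plate median or of vehicle wells; lower values mean less growth of the strain.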 The conditions noted are these: S. cerevisiae deletion strains, growth OD.
[1] abbreviates: locus YAL013W, strain DEP1, hits give low values.
Setting [2] is: locus YAL040C, strain CLN3, hits give low values.
The mark [3] stands for this setting: locus YCL061C, strain MRC1 (second series), hits give low values.
[4] abbreviates: locus YDR150W, strain NUM1, hits give low values.
[5] abbreviates: locus YDR363W, strain ESC2, hits give low values.
Setting [6] is: locus YER002W, strain NOP16, hits give low values.
The mark [7] stands for this setting: locus YGR078C, strain PAC10, hits give low values.
[8] abbreviates: locus YNL175C, strain NOP13, hits give low values.
[9] abbreviates: locus YNL197C, strain WHI3, hits give low values.
The mark [10] stands for this setting: locus YNL224C, strain SQS1, hits give low values.
The mark [11] stands for this setting: locus YOR083W, strain WHI5 (second series), hits give low values.
[12] abbreviates: locus YJR075W, strain HOC1, hits give low values.
[13] abbreviates: locus YNL322C, strain KRE1, hits give low values.
The mark [14] stands for this setting: locus YPL241C, strain CIN2, hits give low values.

Each structure is given as a SMILES string. Hit rate of the full screen: of about 5,500 compounds, about 2,000 (36%) were called active. About 18% were inconclusive and are not listed. This is one part of the list. A number with no mark means an inactive call. Rule as the data show it: active = normalized growth mostly below about 0.91 (no sharp cut-off); inconclusive = no clear call, values can overlap the other calls; inactive = mostly above about 0.92.

Here are results for three compounds from PubChem BioAssay AID1159580 (chemical genetic matrix, 2015).

Regarding `CC(C)NC[C@H](O)c1ccc(O)c(O)c1`, the normalized growth was 1.01 under setting [1]; 0.998 under setting [2]; 1 under setting [3]; 0.99 under setting [4]; 1 under setting [5]; 1 under setting [6]. In addition, the normalized growth is 1.01 under setting [7]; 1.02 under setting [8]; 1.01 under setting [9]; 1.01 under setting [10]; 1 under setting [11]; 0.97 (locus YPL055C, strain LGE1, hits give low values).
On to `CNC[C@H](O)c1ccc(O)c(O)c1`, for which the normalized growth by setting is: under setting [1], 1.01; under setting [2], 1.04; under setting [3], 1; under setting [4], 1; under setting [5], 0.993; under setting [6], 1.01. For the same compound, the normalized growth is 1.02 under setting [7]; 1 under setting [12]; 1.01 under setting [8]; 1.01 under setting [9]; 1.01 under setting [10]; 0.997 under setting [13]. The normalized growth was 1.02 under setting [11] and 1 under setting [14].
Turning to `CC(C)NC[C@@H](O)c1ccc(O)c(O)c1`, the normalized growth is 0.974 under setting [1]; 1.03 under setting [2]; 0.996 under setting [3]; 1 under setting [4]; 1 under setting [5]; 0.984 under setting [6]. Also, the normalized growth is, setting by setting: under setting [7], 0.99; under setting [12], 1.12 [resistant] (active); (locus YMR307W, strain GAS1, hits give low values) 1.1 [resistant] (active); under setting [8], 0.984; under setting [9], 0.985; under setting [10], 0.997. The normalized growth by setting is: under setting [13], 1.01; under setting [11], 1.04; under setting [14], 0.998.
